# In PubChem BioAssay (NCI):
# The panel holds about 83,000 compounds, 20% with a hit somewhere; the sample as a whole holds those more often.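 Negative percent growth values reflect cell death: -40 means 40% of the cells present at the start died, and -100 means all died.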 Values without a mark were called inactive. Active and inactive are the calls of the source. The calls were made as follows: active = growth percent below 10; inactive = the rest.
# How the values were obtained:
# Experiment in all cases: NCI-60 one-dose screen, 48 h (100 = growth as untreated, 0 = no growth, -100 = all killed)
# Settings in all cases: 10 µM unless noted
# [1] = tested on: HCT-15 colon
# [2] = tested on: HT29 colon
# [3] = tested on: SNB-75 CNS
# [4] = tested on: SNB-19 CNS
# [5] = tested on: U251 CNS
# [6] = tested on: PC-3 prostate
# [7] = tested on: SK-MEL-5 melanoma
# [8] = tested on: UACC-62 melanoma
# [9] = tested on: LOX IMVI melanoma
# [10] = tested on: SK-MEL-28 melanoma
SMILES,growth [1],growth [2],growth [3],growth [4],growth [5],growth [6],growth [7],growth [8],growth [9],growth [10]
COc1cc(C(=O)/C=C/c2c(C)n([O-])c3ccc(Cl)cc3[n+]2=O)cc(OC)c1OC,29.6%,62.8%,60.4%,99.8%,61.4%,46.7%,89.4%,60.4%,65.8%,80.8%
CC(C)(C)OC(=O)N1C/C(=C\c2ccoc2)C(=O)/C(=C/c2ccoc2)C1,99.6%,98%,77%,96.5%,88.2%,89.5%,99.8%,88.3%,90.7%,102%
Cc1ccc(C2C3CC4CCCCC4N3[C@@]3(C(=O)Nc4cc(Cl)ccc43)C2C(=O)c2nc3ccccc3[nH]2)cc1 (stereo not given in full),21.5%,19.5%,45.1%,49.7%,38%,25.3%,45%,54.7%,29.7%,66.2%
CC(C)NC(=O)N1C(=O)CCC1NNC(=O)c1ccc([N+](=O)[O-])cc1 (stereo not given),107%,106%,102%,107%,109%,107%,105%,98.1%,93.9%,98.4%
COc1ccc(/C=C/c2n[nH]c3ccc(N4CCOC4=O)cc23)cc1,10.1%,-18.6% (active),-11.1% (active),18.2%,15.9%,18.5%,11.7%,16.5%,1.88% (active),33.5%
CN1CCCC1=Nc1ccccc1,111%,98.1%,80%,107%,94.7%,96.9%,104%,91.4%,96.6%,96.6%
CCCCCCN(C)Cc1ccc(OCCOc2ccc(CN(C)CCCCCC)cc2)cc1,5.57% (active),1.29% (active),28.8%,27.9%,7.97% (active),23.9%,-99.7% (active),-11.5% (active),-95.3% (active),-68.7% (active)
CC1=NNC(=O)C1CCC(=O)N/N=C(\C)c1ccc2ccccc2c1 (stereo not given),107%,116%,121%,114%,109%,94.9%,105%,97.5%,99.5%,109%
COc1ccc(/C=C/C(=O)c2ccc(OC)c(OC)c2)cc1O,56.5%,63.8%,86.1%,82.1%,25.4%,82.4%,77.2%,87.1%,65.5%,101%
COc1ccc(C2CC(c3cccc(Nc4ccncc4)c3)=NN2c2ccc(Cl)cc2)cc1 (stereo not given),-53.3% (active),-20.2% (active),54.9%,90.4%,-40% (active),30.9%,61.3%,97%,-80.5% (active),-80.7% (active)
CC(Oc1ccc(C(=O)NS(=O)(=O)C(C)(C)C)cc1C(F)(F)F)c1ccc(Oc2ccccc2)cn1 (stereo not given),41.5%,59.5%,48.1%,63.8%,58.1%,93.8%,45.1%,36.7%,60.1%,61%
CCCCCCc1nc2nc(Cl)c(Cl)nc2[nH]1,57.2%,77.3%,53.2%,65.6%,49%,47.9%,16.2%,38.4%,53.7%,65.1%
COc1cc(C(=O)c2cnc(-c3ccc4cc[nH]c4c3)[nH]2)cc(OC)c1OC,6.36% (active),-21.6% (active),9.22% (active),23.1%,10%,18%,-63% (active),29.4%,8.42% (active),55.9%
